From PubChem BioAssay AID2563 (Broad Institute, 2010)
In all, about 290,000 compounds went through this assay and about 800 (0.28%) were called active. The sample holds actives, similar compounds and a random draw of the others, so the mix is not that of the screen.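 The calls were made as follows: active = fall in fluorescence gain of 50% or more versus controls, with final raw signal at or below 3038400; inconclusive = same 50% fall but final raw signal above 3038400; inactive = fall in fluorescence gain under 50%.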

target: CAAX prenyl protease 2 (Saccharomyces cerevisiae (strain ATCC 204508 / S288c)) (UniProt Q03530); test: blockers of Rce1 CaaX peptide cleavage – biochemical, fluorescence, cell-free homogeneous, primary screen (AID 2563); settings: yeast membranes, quenched prenylated peptide cleavage fluorescence
Sequence (Q03530 whole entry, looked up): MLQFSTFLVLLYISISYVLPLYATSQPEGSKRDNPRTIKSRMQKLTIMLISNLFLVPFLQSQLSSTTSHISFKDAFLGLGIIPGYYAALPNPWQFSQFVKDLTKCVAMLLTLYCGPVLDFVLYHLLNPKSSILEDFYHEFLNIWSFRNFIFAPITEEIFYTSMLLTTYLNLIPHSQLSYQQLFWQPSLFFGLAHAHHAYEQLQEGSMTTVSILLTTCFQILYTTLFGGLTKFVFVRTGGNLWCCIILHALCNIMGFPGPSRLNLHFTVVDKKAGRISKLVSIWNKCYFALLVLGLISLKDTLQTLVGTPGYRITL

| Compound | outcome |
| --- | --- |
| CCOC(=O)c1c(N)n(Cc2ccccc2)c2nc3ccccc3nc12 | inactive |
| CCOC(=O)c1c(N)n(CCN2CCOCC2)c2nc3ccccc3nc12 | inactive |
| COc1cc(Cn2c(N)c(C(=O)NCc3ccco3)c3nc4ccccc4nc32)cc(OC)c1OC | active |
| COC(=O)C1=C(c2cc3ccccc3s2)C[C@@H]2CC[C@H]1N2C(=O)NCCO | inactive |
| Cc1cc(N2C(=O)C3CCCN3C2c2ccc(Cl)c(Cl)c2)no1 (stereo not given) | inactive |
